The list is not random: actives were taken first. Their share in the collection is about 4%.
D1 agonist = human D1 receptor agonism. HEK293 T-REx D1 cells, calcium flux, agonist mode. activation, % at 2 µM. actives 1% (n = 360,000). P21728; note: 0% is about no effect
Target sequence (P21728 whole entry, looked up): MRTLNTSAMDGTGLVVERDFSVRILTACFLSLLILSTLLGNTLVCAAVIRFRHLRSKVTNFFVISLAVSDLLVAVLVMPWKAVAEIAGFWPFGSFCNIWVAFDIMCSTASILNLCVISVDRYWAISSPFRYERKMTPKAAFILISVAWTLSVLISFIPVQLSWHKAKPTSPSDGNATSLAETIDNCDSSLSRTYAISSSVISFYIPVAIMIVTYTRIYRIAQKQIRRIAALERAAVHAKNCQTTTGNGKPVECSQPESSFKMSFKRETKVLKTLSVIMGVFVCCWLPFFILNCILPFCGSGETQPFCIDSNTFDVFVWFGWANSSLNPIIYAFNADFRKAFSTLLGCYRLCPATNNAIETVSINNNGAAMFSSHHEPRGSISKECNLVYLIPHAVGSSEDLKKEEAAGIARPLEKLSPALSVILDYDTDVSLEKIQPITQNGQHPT
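Agonism was scored from calcium flux recorded over 180 s (1 read/s) after pintool compound addition, following a 10-cycle baseline. Cells were inducible force-coupled HEK293 TREx D1, plated overnight at 30 C and loaded with no-wash calcium dye.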
D1 PAM = human D1 dopamine receptor positive modulation; P21728; HEK293 TREx D1 cells, calcium flux, dopamine EC20 potentiation; potentiation, % at 10 µM; actives 0.036% (n = 360,000); in the data active = potentiation above about 30%; note: 0% is about no effect
D1 antagonist = blocks dopamine activation of the human D1 receptor. activity change, negative = inhibition, % at 10 µM. actives 3.2% (n = 360,000). HEK293 TREx D1 cells, calcium flux, dopamine EC80; stronger effect = lower value. AID 504652. P21728; in the data active = activity change below about -30%; note: % is set by controls: 0 for no effect and ±100 for the full control effect
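Calcium flux readout: force-coupled, inducible Hek293 Trex D1 line, cells induced overnight at 30 C with tetracycline, dye-loaded 30–90 min at RT. Antagonism scored against EC80 dopamine challenge given 180 s after compound.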
TRHR agonist = activates the human TRH receptor | AID 493084 | actives 0.18% (n = 360,000) | activation, % at 2 µM | P34981 | TRHR cells, calcium flux fluo-8, FDSS agonist mode; note: 0% is about no effect
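In this calcium-flux screen, cells bearing human TRHR are dye-loaded with fluo-8, baselined for 10 cycles, then exposed to library compounds; positive kinetic calcium responses during the agonist phase mark hits, with TRH as control.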
Glioma ERSR ind = inducers of ER stress response in human glioma cells; Potency, µM, inactives show at the top dose activation, usual class: activators; AID 602332; U87-MG GRP78 promoter luciferase reporter, 16 h; actives 0.02% (n = 420,000); active = well fitted activation curve with a large enough effect; note: potency is the fitted concentration of half-maximal effect; series mostly up to about 76 µM; % of control where 0% means no effect; nearly all actives have a fitted effect of over 35% in size
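Stably transfected U87-MG human glioma cells carrying a GRP78-based luminescent sensor were seeded at 1000 cells/well, pin-dosed with compounds and incubated 16 h. Luciferase reagent was then added, and end-point luminescence was read after 10 min at room temperature.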
TRHR PAM = TRH receptor (human) allosteric enhancement | P34981 | TRHR cells, fluo-8 calcium fluorescence, EC20 TRH enhancement | enhancement, % at 2 µM | actives 0.66% (n = 360,000) | AID 493056; in the data active = enhancement above about 30%; note: 0% is about no effect
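TRHR-expressing cells loaded with fluo-8 calcium dye were read kinetically (ex 480/em 530) during compound addition, then stimulated with an EC20 of TRH (10 nM final). Enhancement of the Gq-mediated intracellular calcium response was scored.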
The depositor's hits bear a star; . = not tested or not shown. Cut-off read from the data, not from the text of the source, unless noted: active = activation above about 30%; inactive = the rest.

SMILES | D1 agonist | D1 PAM | D1 antagonist | TRHR agonist | Glioma ERSR ind | TRHR PAM
Nc1ccc(SCC(=O)Nc2cccc([N+](=O)[O-])c2)cc1 | 4.7 | -8.3 | -48.8* | 0.5 | 0.6% | -0.9
COc1cc(/C=C(\C#N)C(=O)NCC2CCCO2)ccc1O (configuration not stated) | 5.7 | -0.8 | 2.0 | 1.1 | -1.4% | -6.7
S=C(NNc1cccc(Cl)c1)NC1CCCCC1 | -4.6 | -3.7 | -2.8 | -1.3 | -6.3% | -1.5
COc1ccc(C2(C)NC(=O)N(CC(=O)NC3CCCC3)C2=O)cc1OC (configuration not stated) | 2.6 | -4.4 | 0.9 | 1.2 | -3.8% | -7.2
COc1ccc(-n2ncc(C(C)NS(=O)(=O)c3ccc(C(C)=O)cc3)c2C)cc1 (configuration not stated) | 2.5 | -2.9 | 2.5 | -0.6 | -4.5% | -1.9
Cc1cnn(-c2cc(N/N=C/c3cccc(F)c3)ncn2)c1 | 0.4 | -8.8 | 2.3 | -3.2 | 0.9% | 35.8*
CCc1ccccc1Nc1sc(C(=O)c2cccc(OC)c2)c(N)c1S(=O)(=O)c1ccccc1 | 13.1 | -1.1 | 11.4 | 0.7 | 1.3% | -4.5
CCN(CC)C(=O)C1CCCN(C/C=C/c2ccccc2[N+](=O)[O-])C1 (configuration not stated) | 5.3 | -2.7 | -61.9* | 0.1 | -3.0% | -10.9
COc1cccc(NC(=O)NC2CCCCCCC2)c1 | 1.1 | 1.7 | -8.7 | -0.1 | 7.7% | 5.2
CC(=O)c1cc(C#N)c(N2CCCC2)nc1C | 7.3 | 2.8 | -36.3* | 0.4 | -5.0% | -3.1
Cc1cc(C)cc(NC(=O)CCc2nnc3n(C)c(=O)c4sccc4n23)c1 | -0.6 | 3.2 | -45.8* | 0.0 | -1.7% | -2.5
O=C(Nc1ccc(OCC(F)(F)C(F)F)cc1)c1ccncc1 | 11.6 | -1.1 | -31.8* | -2.4 | 2.0% | -3.1
Cn1c(=O)oc2cc(S(=O)(=O)N3CCCC(C(=O)N4CCN(c5cccc(Cl)c5)CC4)C3)ccc21 (configuration not stated) | 5.9 | -2.8 | -31.7* | -0.2 | -2.2% | -9.1
CNC(=O)CSc1nnc(-c2cnccn2)n1C | 1.1 | 5.1 | -14.7 | 0.5 | -1.7% | -5.8
Cc1ccccc1NCc1ccccc1O | 3.6 | -5.7 | -10.2 | -0.6 | -1.1% | 12.9
O=C(CCN1C(=O)COc2ccccc21)NCc1ccco1 | 3.6 | -4.1 | 10.8 | 1.1 | -3.0% | 17.5
CCc1ccc(-n2c(=O)c3sc4ccccc4c3n(CC(=O)NC3CCCCC3)c2=O)cc1 | -0.1 | 1.9 | -24.4 | 0.3 | -0.9% | -2.2
COC(=O)c1ccccc1NS(=O)(=O)c1cc2c(cc1C)N(C)CCO2 | 0.0 | -1.4 | -6.9 | -0.2 | -2.7% | 12.4
CCCCCCCCCC(=O)N1c2ccccc2NC(=O)C1CC(=O)Nc1ccc(C(=O)O)cc1 (configuration not stated) | 39.4* | -5.1 | 14.5 | -0.1 | 3.5% | -5.2
CCCCn1cnc2c(c(-c3ccccc3)c(-c3ccccc3)n2Cc2ccco2)c1=N | 47.4* | -8.2 | -3.5 | 0.9 | -6.0% | -11.9
CCc1nnc(NC(=O)CSc2ccc(-c3ccco3)nn2)s1 | -0.6 | -7.5 | -7.8 | 0.2 | -0.6% | -2.8
COc1ccc(C)cc1Nc1nc(N)c2ccccc2n1 | 1.9 | -17.4 | -36.3* | -1.0 | 1.4% | -1.8
CN1CCN(S(=O)(=O)c2cccc(S(=O)(=O)c3ccc(Cl)c(Cl)c3)c2)CC1 | 6.6 | -4.8 | -53.0* | 0.5 | -4.7% | -13.7
COc1ccc(N2CCN(C(=O)c3ccc4c(=O)n(CC5CCCO5)c(=O)[nH]c4c3)CC2)cc1 (configuration not stated) | 1.5 | -3.6 | -2.3 | 0.1 | -3.5% | -0.5
CCOc1ccc(NC(=O)CN2C(=O)CSc3ccc(S(=O)(=O)N4CCCC4)cc32)cc1 | 3.1 | -4.9 | -16.7 | -0.1 | -2.7% | -8.2
SMILES | D1 agonist | D1 PAM | D1 antagonist | TRHR agonist | Glioma ERSR ind | TRHR PAM
CCOc1ccc(Cl)cc1CNCCCSc1nnnn1C | 9.0 | -1.6 | 2.7 | 0.1 | -4.4% | -3.1
O=C(CN1CCC(n2nnc3cc(F)ccc32)CC1)NC1CC1 | 3.5 | -4.7 | -48.6* | 0.6 | -1.9% | 5.7
COc1nc(NCCO)nc(Nc2ccc([N+](=O)[O-])cc2)n1 | 0.8 | -7.3 | 2.1 | 0.7 | -3.4% | -3.0
CCS(=O)(=O)c1ncc(Cl)c(C(=O)Nc2ccc(C)cc2)n1 | 7.2 | -10.2 | -22.0 | 0.8 | -15.2% | -6.7
COc1ccc(/C=C/C(=O)OCC(=O)Nc2ccc3[nH]c(=O)[nH]c3c2)cc1OC | 2.5 | -11.4 | -32.0* | -0.1 | -4.9% | 0.3
Cc1ccc(NC(=O)CSC2=NN3CCCC(=O)N=C3S2)cc1Cl | 25.3 | . | -38.8* | -0.6 | -2.2% | 7.3
CCOC(=O)CSc1nnc([C@H](CC(C)C)NC(=O)OC(C)(C)C)o1 | 2.0 | -1.2 | 3.5 | -0.8 | -2.6% | 3.6
C/C(=N/NC(=O)Nc1ccccc1)c1ccc(C)cc1 | 0.4 | -0.5 | -12.5 | 0.0 | -0.8% | 32.7*
COc1ccc(Cn2c(C)nc3ccc([N+](=O)[O-])cc3c2=O)cc1 | 11.6 | -5.7 | -30.2* | 0.3 | -0.4% | -13.3
CCOc1ccc(S(=O)(=O)Nc2cccc(-c3ccc(N4CCCC4)nn3)c2)cc1 | 1.6 | -1.0 | 7.8 | -0.8 | 0.3% | 8.1
CCOc1ccc(-n2ccnc2SCC(=O)Nc2cccc3ccccc23)cc1 | 2.5 | -5.2 | 14.3 | -0.3 | -1.6% | -2.1
CCOc1ccc(-n2ccnc2SCC(=O)Nc2cc(C)ccc2C)cc1 | -0.6 | -6.7 | -45.6* | -0.5 | -2.5% | 1.5
CCc1ccc(OCC(O)CN2CCN(c3ccc(OC)cc3)CC2)cc1 (configuration not stated) | 30.4* | 0.3 | -39.9* | -0.5 | -3.5% | 6.0
O=C1C(Cl)=C(Nc2ccc3cn[nH]c3c2)C(=O)c2ccccc21 | 10.4 | -9.3 | -74.5* | 0.7 | -17.4% | -32.8
Cc1nn(S(=O)(=O)c2ccccc2)c(C)c1Sc1ccc([N+](=O)[O-])cc1 | 2.3 | -9.3 | -33.0* | 0.1 | -4.2% | -7.5
CCc1ccc(NC(=O)CCc2nnc3n(C)c(=O)c4sccc4n23)cc1 | 0.4 | 1.9 | -13.9 | 0.0 | -1.4% | 0.3
Cc1ccc(CN2C(=O)N(c3ccc(C)c(Cl)c3)S(=O)(=O)c3ccccc32)cc1 | 4.3 | -1.6 | -17.1 | 0.2 | -2.8% | -7.6
NC(=O)c1cccc(-c2cccc(OC(=O)NC3CCCCC3)c2)c1 | 3.3 | -4.1 | -11.7 | -0.7 | 4.2% | -3.9
COc1ccc(NC(=O)C(OC(=O)CNC(=O)c2ccccc2)c2ccccc2)c(C)c1 (configuration not stated) | 2.2 | 4.3 | -47.6* | -0.2 | . | 0.3
Cc1ccc(CC(=O)Nc2c(C(=O)N3CCN(c4ccccc4)CC3)oc3ccccc23)cc1 | -1.3 | -1.0 | -4.3 | -0.3 | -1.9% | -1.2
COc1ccc(-n2ccnc2CN2CCCC(CO)(Cc3cccc(OC)c3)C2)cc1 (configuration not stated) | -0.1 | -4.1 | -5.6 | -0.1 | -3.7% | -2.9

From PubChem
